Sampled rows, rich in hits. Any-hit rate of the full collection: about 3.2%.
AHR act – human AHR activation. AHR-responsive luciferase reporter cells, luminescence. activation, % at 5 µM. 320,000 tested, 2.5% active; in the data active = activation above about 47%
NTR1 agonist – NTR1 (human) agonism | NTR1-U2OS beta-arrestin-GFP spot imaging, agonist mode | AID 493036 | activation, % at 20 µM | 330,000 tested, 0.17% active | P30989;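 active = activation at or above 40% of the spot to cytoplasm intensity ratio, with at least 20 cells analyzed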
Target sequence (P30989 whole entry, looked up): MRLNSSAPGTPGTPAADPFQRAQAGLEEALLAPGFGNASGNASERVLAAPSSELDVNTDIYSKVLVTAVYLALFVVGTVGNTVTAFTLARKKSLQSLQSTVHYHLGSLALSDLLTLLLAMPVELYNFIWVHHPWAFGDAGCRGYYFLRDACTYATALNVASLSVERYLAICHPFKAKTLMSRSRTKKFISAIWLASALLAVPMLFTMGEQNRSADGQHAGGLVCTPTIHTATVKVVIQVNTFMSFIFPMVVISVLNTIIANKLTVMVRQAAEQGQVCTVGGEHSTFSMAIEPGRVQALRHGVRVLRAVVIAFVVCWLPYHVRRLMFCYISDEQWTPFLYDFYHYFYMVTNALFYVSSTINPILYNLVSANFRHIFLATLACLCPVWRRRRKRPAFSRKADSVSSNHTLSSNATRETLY
A3A deaminase – inhibitors of human APOBEC3A DNA deaminase | inhibition, % at 20 µM | P31941 | 330,000 tested, 0.41% active | recombinant A3A, FAM/TAMRA ssDNA deamination fluorescence;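 active = at least 40% inhibition at 20 µM here, with at most 30% in a related deaminase screen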
A3G deaminase – inhibitors of human APOBEC3G DNA deaminase. Q9HC16. recombinant A3G, ssDNA deamination FAM/TAMRA fluorescence. inhibition, % at 20 µM. 330,000 tested, 0.28% active;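 active = inhibition of at least 40% at 20 µM, with no more than 30% in the related APOBEC3A deaminase screen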
APOBEC3G confirm – APOBEC3G (human) deaminase inhibition, confirmed | shares compounds with A3G deaminase | 890 tested, 72% active | inhibition, % at 20 µM | recombinant A3G ssDNA deaminase, UDG/FAM-TAMRA fluorescence | AID 493152;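 active = inhibition reaching a set limit in any replicate at 20 µM, the limit being 80% of the first screen's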
UDG A3G counter – inhibits E. coli UDG, flagging false APOBEC3G inhibitors; shares compounds with A3G deaminase; UDG counterscreen, FAM/TAMRA oligo fluorescence; inhibition, % at 20 µM; 710 tested, under 10 active; AID 504715;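 active = compounds giving 40% or more inhibition at 20 µM in any one of the three replicates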;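 note: inhibitors lower the FAM signal released by uracil excision and alkaline cleavage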
Numbers stand for hits.

CCSc1n[nH]c(=S)s1 was read as AHR act inactive, NTR1 agonist inactive, A3A deaminase inactive, A3G deaminase 52, APOBEC3G confirm 59 and UDG A3G counter inactive.
Screening C=C(C)C(=O)Nc1cccc(C2=NOC3(C2)C[C@@H](C(N)=O)N(C(=O)c2cc([N+](=O)[O-])cc([N+](=O)[O-])c2C)C3)c1 (some centres not stated) returned AHR act inactive, NTR1 agonist inactive, A3A deaminase inactive, A3G deaminase 44, APOBEC3G confirm 59 and UDG A3G counter inactive.
Screening COc1ccc(Cl)cc1NC(=O)CN(C)C1CCS(=O)(=O)C1 (configuration not stated) returned AHR act inactive, NTR1 agonist inactive, A3A deaminase inactive and A3G deaminase inactive.
`COc1cc([N+](=O)[O-])ccc1NC(=O)Nc1cccnc1` gave AHR act inactive, NTR1 agonist inactive, A3A deaminase inactive and A3G deaminase inactive.
`COc1cc(/C=N/n2c(COc3ccccc3)n[nH]c2=S)cc(Br)c1O` gave AHR act inactive, NTR1 agonist inactive, A3A deaminase inactive, A3G deaminase 46, APOBEC3G confirm 70 and UDG A3G counter inactive.
Cc1cc(-c2n[nH]c(=S)n2/N=C/c2cccc([N+](=O)[O-])c2)n[nH]1 was read as AHR act inactive, NTR1 agonist inactive, A3A deaminase inactive, A3G deaminase 65, APOBEC3G confirm 73 and UDG A3G counter inactive.
For C/C(=N\NC(=O)c1ccc2ccccc2c1)c1cccs1 the results were NTR1 agonist inactive, A3A deaminase inactive and A3G deaminase inactive.
CCOc1ccc(CCNC(=O)C(CCC(N)=O)NC(=O)OCc2ccccc2)cc1OCC (configuration not stated) was read as AHR act inactive, NTR1 agonist inactive, A3A deaminase inactive and A3G deaminase inactive.
For S=c1[nH]nc(COc2ccccc2)n1/N=C/c1ccccn1 the results were AHR act inactive, NTR1 agonist inactive, A3A deaminase inactive, A3G deaminase 55, APOBEC3G confirm 86 and UDG A3G counter inactive.
C=C(C)C(=O)Nc1cccc(C2=NOC3(C2)C[C@@H](C(N)=O)N(C(=O)C2(C)CC2)C3)c1 (some centres not stated) was read as AHR act inactive, NTR1 agonist inactive, A3A deaminase inactive, A3G deaminase 89 and APOBEC3G confirm 94.
Cc1[nH]c(=O)[nH]c(=O)c1CSCC(=O)OCC(=O)Nc1ccccn1 was read as AHR act inactive, NTR1 agonist inactive, A3A deaminase inactive and A3G deaminase inactive.
For Cc1ccccc1N=Cc1cccc(O)c1O the results were AHR act inactive, NTR1 agonist inactive, A3A deaminase inactive, A3G deaminase 70 and APOBEC3G confirm 51.
For Cc1ccc(C)c(OCc2cc(C(=O)NC(c3ccccn3)C(F)(F)F)no2)c1 (configuration not stated) the results were AHR act inactive, NTR1 agonist inactive, A3A deaminase inactive and A3G deaminase inactive.
For Cc1cc(C)c(C)c(OC(=O)c2sc(Cl)nc2C)c1 the results were AHR act inactive, NTR1 agonist inactive, A3A deaminase inactive and A3G deaminase inactive.
For CC(C)(C)C1=Nn2c(nnc2-c2n[nH]c3c2CCC3)SC1 the results were AHR act inactive, NTR1 agonist inactive, A3A deaminase inactive, A3G deaminase 49, APOBEC3G confirm 71 and UDG A3G counter inactive.
`S=c1[nH]nc(-c2ccccn2)n1/N=C/c1cccc(Cl)c1` gave AHR act inactive, NTR1 agonist inactive, A3A deaminase inactive, A3G deaminase 43, APOBEC3G confirm 77 and UDG A3G counter inactive.
For COCCNC(=O)CSc1nc2nn(-c3ccccc3)c(=O)c-2c2n1CCCCC2 the results were AHR act inactive, NTR1 agonist inactive, A3A deaminase inactive and A3G deaminase inactive.
`N#Cc1c(-c2ccncc2)c2c([nH]c1=S)CCCC2` gave AHR act inactive, NTR1 agonist inactive, A3A deaminase inactive, A3G deaminase 46, APOBEC3G confirm 85 and UDG A3G counter inactive.
For CCC(C)c1ccc(NC(=O)NCc2cccnc2)cc1 (configuration not stated) the results were AHR act inactive, NTR1 agonist inactive, A3A deaminase inactive and A3G deaminase inactive.
`Cn1c(-c2csc(-c3ccccc3)n2)n[nH]c1=S` gave AHR act inactive, NTR1 agonist inactive, A3A deaminase inactive, A3G deaminase 45, APOBEC3G confirm 64 and UDG A3G counter inactive.
`Cn1c(-c2sc3ccccc3c2Cl)n[nH]c1=S` gave AHR act inactive, NTR1 agonist inactive, A3A deaminase inactive, A3G deaminase 41, APOBEC3G confirm 63 and UDG A3G counter inactive.
Screening OCc1ccccc1SSc1ccccc1CO returned AHR act inactive, NTR1 agonist inactive, A3A deaminase inactive, A3G deaminase 44, APOBEC3G confirm 51 and UDG A3G counter inactive.
`CC(C)c1ccc(NC(=O)c2cccnc2)cc1` gave AHR act inactive, NTR1 agonist inactive, A3A deaminase inactive and A3G deaminase inactive.
`CCn1c(SCC(=O)c2c[nH]c3ccccc23)nnc1-c1cccs1` gave AHR act inactive, NTR1 agonist inactive, A3A deaminase inactive and A3G deaminase inactive.
Screening Cn1c(CSCCOc2ccccc2)n[nH]c1=S returned AHR act inactive, NTR1 agonist inactive, A3A deaminase inactive, A3G deaminase 41 and APOBEC3G confirm inactive.
For S=c1[nH]nc(COc2ccccc2)n1/N=C/c1ccncc1 the results were AHR act inactive, NTR1 agonist inactive, A3A deaminase inactive, A3G deaminase 62, APOBEC3G confirm 82 and UDG A3G counter inactive.
C=C(C)C(=O)Nc1cccc(C2=NOC3(C2)C[C@@H](C(N)=O)N(C(=O)C(=C)C)C3)c1 (some centres not stated) was read as AHR act inactive, NTR1 agonist inactive, A3A deaminase inactive, A3G deaminase 88, APOBEC3G confirm 92 and UDG A3G counter inactive.
`O=C(Nc1ccc(Cl)cc1[N+](=O)[O-])c1ccc2c(c1)OCCO2` gave AHR act inactive, NTR1 agonist inactive, A3A deaminase inactive and A3G deaminase inactive.
`O=C1CN(C(=O)c2ccccc2F)C(c2ccccc2)c2cc(Cl)ccc2N1` (configuration not stated) gave AHR act inactive, NTR1 agonist inactive, A3A deaminase inactive and A3G deaminase inactive.
Screening CC1(C)Cc2c(sc3nc(-c4ccccc4)n(N)c(=O)c23)CO1 returned AHR act inactive, NTR1 agonist inactive, A3A deaminase inactive and A3G deaminase inactive.
O=C(O)c1ccc(-c2sc(Nc3ccccc3)n[n+]2-c2ccccc2)cc1 was read as AHR act inactive, NTR1 agonist inactive, A3A deaminase inactive and A3G deaminase inactive.
Screening NNC(=O)Nc1cccc(C(F)(F)F)c1 returned AHR act inactive, NTR1 agonist inactive, A3A deaminase inactive, A3G deaminase 57 and APOBEC3G confirm inactive.
For O=C(CCC(=O)N(CC(=O)NC1CCCC1)C1CCCCC1)Nc1ccccn1 the results were AHR act inactive, NTR1 agonist inactive, A3A deaminase inactive and A3G deaminase inactive.
Screening Cc1cc(-c2n[nH]c(=S)n2/N=C/c2cccc(O)c2)n[nH]1 returned AHR act inactive, NTR1 agonist inactive, A3A deaminase inactive, A3G deaminase 49, APOBEC3G confirm 82 and UDG A3G counter inactive.

Screening data deposited in PubChem by several laboratories.
